27 molecules from PubChem BioAssay (Tox21) can be followed below.

Values without a mark were called inactive. Records with an inconclusive call do not appear. Calls of active or inactive are those of the source. Calls follow the shape of the dose curve; as a rule, active = well fitted curve in the direction sought with a large enough effect in the repeat runs; inconclusive = weak or mixed curves; inactive = no such curve, though single readings can be large; an effect the other way counts as inactive or inconclusive.

Experiment [1] in a line: Caspase-3/7 induction in CHO-K1 cells by small molecules, qHTS assay (AID 1346980). Also: nearly all actives have a fitted effect of over 15% in size. Put shortly: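 Luminescent Caspase-Glo 3/7 read (30min, room temperature) quantified apoptosis induction. Cells were wild-type CHO-K1, treated with compound for 17hr at 37 C and 5% CO2.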
Experiment [2] in a line: Caspase-3/7 induction in HepG2 cells by small molecules, qHTS cell viability counter screen (AID 1346981). Also: nearly all actives have a fitted effect of over 30% in size. Also: potency is read from the fitted curve at half-maximal effect. As to activity change, negative = cytotoxicity: series mostly up to about 92 µM. In short, it runs like this:
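After a 5-hr attachment period at 37 C and 5% CO2, wild-type HepG2 cells received compounds in DMSO. Sixteen hours later CellTiter-Fluor was dispensed and the fluorescent signal quantified after a further hour.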

The target of experiment [3] is Nuclear receptor subfamily 1 group I member 2 (Homo sapiens) (UniProt O75469). The experiment in a line: Human pregnane X receptor (PXR) small molecule agonists, qHTS assay (AID 1346982). Also: nearly all actives have a fitted effect of over 35% in size. Also: potency is read from the fitted curve at half-maximal effect. Put shortly: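 Tox21 qHTS; PXR-Luc HepG2; compounds pinned from DMSO; 24 hr, 37 C; ONE-Glo luciferase detection, 30 min room temperature.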
Sequence of Nuclear receptor subfamily 1 group I member 2 (Homo sapiens) (O75469 whole entry, looked up): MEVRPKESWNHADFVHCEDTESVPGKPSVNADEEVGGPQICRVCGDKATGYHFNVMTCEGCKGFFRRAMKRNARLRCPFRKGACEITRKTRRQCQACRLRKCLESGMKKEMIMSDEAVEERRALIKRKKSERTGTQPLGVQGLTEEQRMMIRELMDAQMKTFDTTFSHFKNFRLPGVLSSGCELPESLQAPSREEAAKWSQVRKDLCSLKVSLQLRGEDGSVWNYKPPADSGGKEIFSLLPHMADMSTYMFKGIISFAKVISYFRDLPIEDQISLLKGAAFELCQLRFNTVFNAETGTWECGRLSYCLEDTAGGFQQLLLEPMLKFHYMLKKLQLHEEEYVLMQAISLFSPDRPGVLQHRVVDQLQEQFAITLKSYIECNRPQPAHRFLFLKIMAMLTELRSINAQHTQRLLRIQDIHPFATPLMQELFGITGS
For experiment [4], the target named is Nuclear receptor subfamily 1 group I member 2 (Rattus norvegicus) (UniProt Q9R1A7). The experiment in a line: Rat pregnane X receptor (rPXR) activation by small molecules, qHTS assay (AID 1346983). Also: nearly all actives have a fitted effect of over 20% in size. The settings on record: rPXR luciferase reporter cells, One-Glo luminescence, 24 h; max activation: active compounds read high. Put shortly:
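Luminescent readout (One-Glo luciferase, 30 min room temperature) followed 24 hr compound treatment at 37 C of rPXR cells plated 2,000 per well and preincubated 5hr; qHTS format with compounds delivered in DMSO.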
In general terms: In qHTS, concentration-response curves come from the screen itself.

Experiment [5] concerns the target Nuclear receptor subfamily 1 group I member 2 (Homo sapiens) (UniProt O75469). The experiment in a line: CYP3A4 induction through human pregnane X receptor (PXR) by small molecules, qHTS assay (AID 1346984). Also: nearly all actives have a fitted effect of over 40% in size. In short, it runs like this:
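Cells (DPX-2; HepG2 with PXR element plus CYP3A4-promoter luciferase) settled 5hr, then were treated 24hr at 37C. A 3hr, 3uM-final Luciferin-IPA step preceded luminescence measurement with One-Glo.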

The target is the same in experiment [6]. The experiment in a line: Human pregnane X receptor (PXR) activation by small molecules, qHTS assay (AID 1346985). Also: nearly all actives have a fitted effect of over 40% in size. Put shortly: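 DPX-2 cells (HepG2 co-transfected with a PXR response element and a CYP3A4-promoter luciferase construct) were seeded at 2,000 per well, rested 5 hr at 37C, then exposed to DMSO-dissolved compounds for 24 hr. Activation was read as luciferase luminescence.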

In experiment [7] the target is Cytochrome P450 2D6 (Homo sapiens) (UniProt P10635). As to the kind of experiment: Cytochrome P450 Family 2 Subfamily D Member 6 (CYP2D6) small molecule antagonists: luciferase reporter qHTS assay (AID 1671196). Also: nearly all actives have a fitted effect of over 50% in size. Also: potency is read from the fitted curve at half-maximal effect. As to activity change, negative = inhibition: series mostly up to about 120 µM. In short, it runs like this: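 Room-temperature luminescent CYP2D6 activity assay: compound preincubated 10 min with enzyme–substrate mix, NADPH-initiated reaction 1 h, detection reagent 20 min before reading.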
Sequence of Cytochrome P450 2D6 (Homo sapiens) (P10635 whole entry, looked up): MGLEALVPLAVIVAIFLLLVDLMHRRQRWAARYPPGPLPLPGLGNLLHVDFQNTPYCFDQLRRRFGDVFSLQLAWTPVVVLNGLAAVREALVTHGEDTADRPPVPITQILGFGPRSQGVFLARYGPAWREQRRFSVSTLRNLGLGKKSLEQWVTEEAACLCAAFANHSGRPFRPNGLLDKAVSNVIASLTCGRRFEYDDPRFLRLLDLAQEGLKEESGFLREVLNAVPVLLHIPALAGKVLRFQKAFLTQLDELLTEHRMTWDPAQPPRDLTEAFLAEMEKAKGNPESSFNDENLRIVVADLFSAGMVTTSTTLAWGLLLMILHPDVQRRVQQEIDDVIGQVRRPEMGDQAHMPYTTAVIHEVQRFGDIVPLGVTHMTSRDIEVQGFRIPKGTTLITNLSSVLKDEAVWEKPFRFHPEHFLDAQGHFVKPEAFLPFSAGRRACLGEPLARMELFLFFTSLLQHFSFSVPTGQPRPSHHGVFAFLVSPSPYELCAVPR

Experiment [8] concerns the target Cytochrome P450 2C19 (Homo sapiens) (UniProt P33261). The experiment in a line: Cytochrome P450 Family 2 Subfamily C Member 19 (CYP2C19) small molecule antagonists: luciferase reporter qHTS assay (AID 1671197). Also: nearly all actives have a fitted effect of over 65% in size. Also: potency is read from the fitted curve at half-maximal effect. As to activity change, negative = inhibition: series mostly up to about 120 µM. Put shortly: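 Enzyme-substrate mix with proluciferin substrate (P450-Glo CYP2C19 system) preincubated with compounds 10 min at room temperature; NADPH regeneration solution added, 37C for 1 h; detection reagent stops reaction, luminescence read after 20 min. Ketoconazole positive control.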
(In general: In a reporter assay the amount or activity of a reporter protein is the signal.)

The target of experiment [9] is Cytochrome P450 2C9 (Homo sapiens) (UniProt P11712). The experiment in a line: Cytochrome P450 Family 2 Subfamily C Member 9 (CYP2C9) small molecule antagonists: luciferase reporter qHTS assay (AID 1671198). Also: nearly all actives have a fitted effect of over 50% in size. Also: potency is read from the fitted curve at half-maximal effect. As to activity change, negative = inhibition: series mostly up to about 120 µM. In short, it runs like this:
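Enzyme-substrate mix preincubated with compound 10 min at room temperature; reaction started with NADPH regeneration solution, 1 h 37C. Luminescent luciferin product read after 20 min detection reagent.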

The target of experiment [10] is Cytochrome P450 1A2 (Homo sapiens) (UniProt P05177). As to the kind of experiment: Cytochrome P450 Family 1 Subfamily A Member 2 (CYP1A2) small molecule antagonists: luciferase reporter qHTS assay (AID 1671199). Also: nearly all actives have a fitted effect of over 50% in size. Also: potency is read from the fitted curve at half-maximal effect. As to activity change, negative = inhibition: series mostly up to about 120 µM. Put shortly: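 Room-temperature CYP1A2 reaction with proluciferin substrate: compounds added from DMSO, 10 min preincubation, NADPH regeneration for 1 h. Luciferin detection reagent then added; luminescence recorded as RLU.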
Sequence of Cytochrome P450 1A2 (Homo sapiens) (P05177 whole entry, looked up): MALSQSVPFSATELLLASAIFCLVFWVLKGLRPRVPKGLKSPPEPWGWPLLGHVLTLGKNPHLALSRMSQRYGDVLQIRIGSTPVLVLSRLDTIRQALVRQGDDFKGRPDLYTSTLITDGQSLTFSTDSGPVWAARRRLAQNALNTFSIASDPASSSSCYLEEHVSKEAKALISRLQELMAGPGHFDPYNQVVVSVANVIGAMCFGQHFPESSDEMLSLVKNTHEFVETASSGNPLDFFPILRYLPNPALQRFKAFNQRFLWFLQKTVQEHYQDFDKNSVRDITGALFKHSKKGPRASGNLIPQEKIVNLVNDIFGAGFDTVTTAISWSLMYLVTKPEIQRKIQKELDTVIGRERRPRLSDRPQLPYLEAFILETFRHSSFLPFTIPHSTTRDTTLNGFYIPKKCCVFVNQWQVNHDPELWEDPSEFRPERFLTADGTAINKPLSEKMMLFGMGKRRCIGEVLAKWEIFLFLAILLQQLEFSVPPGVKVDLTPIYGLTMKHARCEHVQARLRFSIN
% is scaled to controls: 0 for no effect and ±100 for the full control effect.

Sequence of Cytochrome P450 2C9 (Homo sapiens) (P11712 whole entry, looked up): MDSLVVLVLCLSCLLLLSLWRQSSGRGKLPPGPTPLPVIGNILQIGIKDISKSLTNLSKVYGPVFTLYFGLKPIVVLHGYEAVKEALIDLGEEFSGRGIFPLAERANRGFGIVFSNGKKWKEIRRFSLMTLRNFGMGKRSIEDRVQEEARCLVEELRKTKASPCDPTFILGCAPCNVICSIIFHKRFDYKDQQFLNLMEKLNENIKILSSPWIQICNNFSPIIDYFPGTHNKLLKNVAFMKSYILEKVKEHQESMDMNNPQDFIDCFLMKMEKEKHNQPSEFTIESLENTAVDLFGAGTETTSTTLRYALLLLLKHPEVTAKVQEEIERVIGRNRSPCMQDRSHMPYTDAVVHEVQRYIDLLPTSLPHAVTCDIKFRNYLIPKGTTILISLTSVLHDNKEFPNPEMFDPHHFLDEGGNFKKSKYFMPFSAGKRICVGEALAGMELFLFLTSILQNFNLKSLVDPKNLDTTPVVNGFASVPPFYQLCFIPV
Sequence of Cytochrome P450 2C19 (Homo sapiens) (P33261 whole entry, looked up): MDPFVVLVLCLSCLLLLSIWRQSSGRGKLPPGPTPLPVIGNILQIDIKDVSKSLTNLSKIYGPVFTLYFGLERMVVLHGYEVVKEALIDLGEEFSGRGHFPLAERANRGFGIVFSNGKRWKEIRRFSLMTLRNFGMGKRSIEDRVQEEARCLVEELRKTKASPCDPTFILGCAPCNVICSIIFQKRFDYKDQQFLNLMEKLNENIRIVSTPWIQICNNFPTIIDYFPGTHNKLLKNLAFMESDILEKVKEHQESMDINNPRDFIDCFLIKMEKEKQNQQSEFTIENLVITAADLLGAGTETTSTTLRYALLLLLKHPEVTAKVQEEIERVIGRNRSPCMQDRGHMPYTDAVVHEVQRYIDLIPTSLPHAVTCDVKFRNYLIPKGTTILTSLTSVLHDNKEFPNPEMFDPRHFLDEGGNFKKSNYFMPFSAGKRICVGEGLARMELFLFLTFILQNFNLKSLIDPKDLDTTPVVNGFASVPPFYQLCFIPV
Sequence of Nuclear receptor subfamily 1 group I member 2 (Rattus norvegicus) (Q9R1A7 whole entry, looked up): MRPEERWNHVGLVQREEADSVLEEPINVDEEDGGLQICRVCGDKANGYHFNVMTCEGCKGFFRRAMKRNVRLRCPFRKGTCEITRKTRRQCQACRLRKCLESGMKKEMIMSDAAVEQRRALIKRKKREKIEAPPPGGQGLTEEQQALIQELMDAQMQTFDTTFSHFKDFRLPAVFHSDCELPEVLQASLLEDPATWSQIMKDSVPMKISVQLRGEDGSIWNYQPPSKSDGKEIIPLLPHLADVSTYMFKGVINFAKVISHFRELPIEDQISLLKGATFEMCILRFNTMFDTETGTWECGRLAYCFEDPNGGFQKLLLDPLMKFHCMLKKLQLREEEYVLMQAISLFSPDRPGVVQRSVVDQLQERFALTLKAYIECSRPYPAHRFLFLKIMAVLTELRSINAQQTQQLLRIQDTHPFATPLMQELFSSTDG

On to `CCCCCCCCCCCCCCCCC(C(=O)O)C(O)(CC(=O)O)C(=O)O` (stereo not drawn), for which the Potency result in [1], in [2], in experiment [3], in experiment [5], in experiment [6] and in experiment [8] was “inactive” throughout. The Potency entry in experiment [9] and in experiment [10] was “inactive” in each case. For the same molecule, the max activation in experiment [4] was -2.33%. In experiment [7], the Potency is 34.7 µM (active).

For `CC(C)=CCC[C@H](C)CC=O`, the Potency entry in [1] and in experiment [2] was “inactive” each time.

For `CCC(C)(C)c1ccc(CC(C)CN2C[C@@H](C)O[C@@H](C)C2)cc1` (stereo partly drawn), the Potency result in experiment [1], in [2], in [3] and in experiment [5] was “inactive” in each case. In experiment [4], the max activation is -0.729%. The Potency is 6.92 µM (active) in experiment [7], 11 µM (active) in experiment [8] and 27.5 µM (active) in experiment [9].

As for `CCCC(C)C=O` (stereo not drawn), the Potency entry in experiment [1], in experiment [2], in [3], in [7], in experiment [8] and in experiment [9] was “inactive” in each case. In addition, in experiment [10], the Potency entry is “inactive”.

In the case of `Cc1ccc(C=O)cc1`, the Potency entry in [1], in experiment [2], in [3], in [7], in [8] and in experiment [9] was “inactive” throughout. For the same molecule, in experiment [10], the Potency entry was “inactive”.

Regarding `CN1CCN(C)CC1`, the Potency result in experiment [1], in experiment [2], in experiment [3], in experiment [7], in [8] and in [9] was “inactive” each time. Besides, the Potency result in [10] was “inactive”.

With `C=C(C)C1CCC(C)CC1O` (stereo not drawn), the Potency entry in experiment [1], in experiment [2], in experiment [3], in experiment [7], in experiment [8] and in experiment [9] was “inactive” in each case. The Potency result in experiment [10] was “inactive”.

On to `C=C(C)CCO`, for which the Potency entry in [1], in experiment [2], in [3], in experiment [7], in [8] and in experiment [9] was “inactive” in each case. In [10], the Potency entry is “inactive”.

Regarding `COCCC(=O)OC`, the Potency result in experiment [1], in experiment [2], in [3], in experiment [7], in experiment [8] and in [9] was “inactive” in each case. In addition, the Potency entry in experiment [10] was “inactive”.

On to `O=C1C=CC(=O)N1c1cccc(N2C(=O)C=CC2=O)c1`, for which the Potency entry in experiment [1] and in experiment [3] was “inactive” in each case. The Potency was 61.1 µM (active) in experiment [2]; 71 µM (active) in [7]; 7.1 µM (active) in experiment [8]; 6.33 µM (active) in experiment [9]; 15.9 µM (active) in [10].

`Cn1ccnc1`: the Potency entry in [1], in [2], in [3], in experiment [7], in experiment [8] and in experiment [9] was “inactive” throughout. In [10], the Potency result was “inactive”.

Regarding `CO[Si](OC)(c1ccccc1)c1ccccc1`, the Potency entry in experiment [1], in [2], in experiment [7] and in [10] was “inactive” in each case. For the same molecule, the Potency in [3] was 34.4 µM (active); in experiment [8] it was 10 µM (active); in experiment [9], 20 µM (active).

Consider `COc1c(Br)cc(Br)c(C)c1Br`, for which the Potency entry in experiment [1], in experiment [2], in [3], in experiment [7] and in [9] was “inactive” in each case. The Potency in experiment [8] was 89.4 µM (active); in [10], 3.56 µM (active).

Consider `Oc1cccc2c(O)cccc12`, for which the Potency result in experiment [1] and in experiment [2] was “inactive” throughout. Further, the Potency in experiment [3] was 54.5 µM (active); in experiment [7], 39.9 µM (active); in experiment [8], 17.8 µM (active); in [9] it was 22.4 µM (active); in [10] it was 22.4 µM (active).

Turning to `C=COCCCC`, the Potency entry in experiment [1], in experiment [2], in experiment [3], in [7], in experiment [8] and in [9] was “inactive” in each case. Moreover, the Potency result in experiment [10] was “inactive”.

With `C=CC(C)(C)O`, the Potency entry in experiment [1], in [2], in experiment [3], in experiment [7], in experiment [8] and in experiment [9] was “inactive” each time. Moreover, the Potency entry in [10] is “inactive”.

For `CC1(C)[C@H](C(=O)OCc2cccc(Oc3ccccc3)c2)[C@@H]1C=C(Cl)Cl`, the Potency result in experiment [1], in [2], in experiment [3], in experiment [7], in [8] and in experiment [9] was “inactive” throughout. In addition, the Potency entry in experiment [10] was “inactive”.

On to `CC1=CC[C@@H](C(C)(C)O)CC1`, for which the Potency entry in experiment [1], in experiment [2], in experiment [3], in [7], in experiment [8] and in [9] was “inactive” throughout. The Potency entry in experiment [10] was “inactive”.

On to `CCCCCCCCCCCCN1CCCC1=O`, for which the Potency result in experiment [1] and in experiment [7] was “inactive” throughout. The Potency in experiment [2] was 61.1 µM (active); in experiment [3] it was 27.3 µM (active); in experiment [8], 35.6 µM (active); in experiment [9] it was 31.7 µM (active); in [10], 28.3 µM (active).

For `O=C1CCCCCCCCCCCCCC1`, the Potency result in experiment [1], in [2], in experiment [3], in experiment [7], in [8] and in [9] was “inactive” each time. Besides, the Potency result in [10] was “inactive”.

On to `O=C1OC2(c3ccccc31)c1ccc(O)c(Br)c1Oc1c2ccc(O)c1Br`, for which the Potency result in [1], in [3], in experiment [7] and in [10] was “inactive” in each case. Besides, the Potency in experiment [2] is 27.3 µM (active); in experiment [8] it was 89.4 µM (active); in experiment [9], 63.3 µM (active).

For the molecule `CCN(CCC#N)c1ccc(N=Nc2ccc([N+](=O)[O-])cc2)cc1`, the Potency entry in [1], in experiment [2], in [7], in experiment [8], in experiment [9] and in experiment [10] was “inactive” each time. Further, the Potency in experiment [3] was 6.11 µM (active).

As for `Clc1cccc(Cl)n1`, the Potency result in experiment [1], in [2], in experiment [3], in [7], in experiment [8] and in experiment [9] was “inactive” each time. Moreover, the Potency result in experiment [10] is “inactive”.

As to `O=C(O)CN(CCCN(CC(=O)O)CC(=O)O)CC(=O)O`, the caspase-3/7 activation in experiment [1] was 5.17% [at 19 µM]. Moreover, the activity change, negative = cytotoxicity in [2] was -12.2% [at 19 µM]. Moreover, the activation in experiment [3] is 1.69% [at 19 µM]. The activity change, negative = inhibition was 2.09% [at 23.6 µM] in [7], -5.87% [at 23.6 µM] in experiment [8], -3.48% [at 23.6 µM] in [9] and -0.26% [at 23.6 µM] in experiment [10].

For `COC(=O)c1ccc([N+](=O)[O-])cc1`, the Potency result in experiment [1], in experiment [2], in experiment [3], in experiment [7], in experiment [8] and in experiment [9] was “inactive” each time. Besides, the Potency in experiment [10] is 17.8 µM (active).

On to `CCc1cccc(CC)c1`, for which the Potency result in experiment [1], in experiment [2], in experiment [3], in experiment [7], in experiment [8] and in [9] was “inactive” in each case. Moreover, in experiment [10], the Potency result was “inactive”.

On to `C=C[Si](C)(C)Cl`, for which, in experiment [1], the caspase-3/7 activation is 0.183% [at 8.39 µM]. Also, the activity change, negative = cytotoxicity in [2] was -0.712% [at 8.39 µM]. In addition, the activation in experiment [3] is 4.97% [at 8.39 µM]. The activity change, negative = inhibition is 0.847% [at 10.5 µM] in [7], -15.5% [at 10.5 µM] in experiment [8], -1.65% [at 10.5 µM] in experiment [9] and -9.04% [at 10.5 µM] in experiment [10].
